Common to all, as to assay: yeast three-hybrid, YBZ-1, SC-Leu-His + 0.5 mM 3-AT, 4 days
Holding throughout (conditions): tags: N-Gal4 AD-HA kept; label: inside an RPR1-promoter hybrid RNA with tandem MS2 sites; ssRNA

One test concerns the target PUM1 PUF domain R5-KQR (Homo sapiens, UniProt Q14671 828-1176, C1007K;R1008Q;Q1011R). In a few lines: (§1)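 The interaction score is the log change in how often each variant appears, from input to selection. Frequencies came from PCR-amplified, Illumina-sequenced repeat regions of Pumilio-1 PUF domain libraries grown in strain YBZ-1 (LexA–MS2 coat fusion, HIS3 reporter) alongside matching RNA elements. Input plates were SC-Leu and selection plates were SC-Leu-His + 0.5 mM 3-AT, each for four days, and the log2 calculation used a pseudocount of 1 where a variant was absent.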

For another test, the target named is PUM1 PUF domain R5-HAD (Homo sapiens, UniProt Q14671 828-1176, C1007H;R1008A;Q1011D). In a few lines:
as §1

The next test has as its target PUM1 PUF domain R5-NQR (Homo sapiens, UniProt Q14671 828-1176, C1007N;R1008Q;Q1011R). In a few lines:
as §1

Another test concerns the target PUM1 PUF domain R5-RFV (Homo sapiens, UniProt Q14671 828-1176, C1007R;R1008F;Q1011V). In a few lines: as §1
The target of the next test is PUM1 PUF domain R3-SRR (Homo sapiens, UniProt Q14671 828-1176, C935S;Q939R). In a few lines: as §1
For the next test, the target named is PUM1 PUF domain R4-CPV (Homo sapiens, UniProt Q14671 828-1176, N971C;H972P;Q975V). In a few lines:
as §1

The next test deals with PUM1 PUF domain R8-RRA (Homo sapiens, UniProt Q14671 828-1176, N1122R;Y1123R;Q1126A). In a few lines:
as §1

The target of the next test is T1, PUM1 PUF domain R6-RPG (Homo sapiens, UniProt Q14671 828-1176, N1043R;Y1044P;Q1047G).
T1 sequence: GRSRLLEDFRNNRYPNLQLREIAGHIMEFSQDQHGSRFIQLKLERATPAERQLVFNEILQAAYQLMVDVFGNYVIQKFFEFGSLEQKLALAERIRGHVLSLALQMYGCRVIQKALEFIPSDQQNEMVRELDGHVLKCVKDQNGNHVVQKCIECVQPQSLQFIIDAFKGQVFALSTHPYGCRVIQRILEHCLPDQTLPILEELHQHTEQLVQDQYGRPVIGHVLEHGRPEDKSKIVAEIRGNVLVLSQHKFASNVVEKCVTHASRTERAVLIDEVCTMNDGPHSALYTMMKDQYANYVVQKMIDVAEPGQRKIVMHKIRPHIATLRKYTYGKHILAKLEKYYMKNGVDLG
In a few lines:
as §1

A further test addresses PUM1 PUF domain R8-RHV (Homo sapiens, UniProt Q14671 828-1176, N1122R;Y1123H;Q1126V). In a few lines: as §1
In another test the target is PUM1 PUF domain R3-TYF (Homo sapiens, UniProt Q14671 828-1176, C935T;R936Y;Q939F). In a few lines:
as §1

A further test deals with PUM1 PUF domain R4-NNA (Homo sapiens, UniProt Q14671 828-1176, H972N;Q975A). In a few lines: as §1
Another test concerns the target PUM1 PUF domain R5-EYR (Homo sapiens, UniProt Q14671 828-1176, C1007E;R1008Y;Q1011R). In a few lines: as §1
For the next test, the target named is PUM1 PUF domain R3-MWH (Homo sapiens, UniProt Q14671 828-1176, C935M;R936W;Q939H). In a few lines:
as §1

The target in a further test is PUM1 PUF domain R7-ASR (Homo sapiens, UniProt Q14671 828-1176, S1079A;N1080S;E1083R). In a few lines: as §1
In the next test the target is PUM1 PUF domain R5-SMS (Homo sapiens, UniProt Q14671 828-1176, C1007S;R1008M;Q1011S). In a few lines:
as §1

For a further test, the target named is PUM1 PUF domain R5-FNL (Homo sapiens, UniProt Q14671 828-1176, C1007F;R1008N;Q1011L). In a few lines: as §1
A further test concerns the target PUM1 PUF domain R1-RKQ (Homo sapiens, UniProt Q14671 828-1176, S863R;R864K). In a few lines: as §1
A further test concerns the target PUM1 PUF domain R1-RLS (Homo sapiens, UniProt Q14671 828-1176, S863R;R864L;Q867S). In a few lines: as §1
Another test concerns the target PUM1 PUF domain R8-FYH (Homo sapiens, UniProt Q14671 828-1176, N1122F;Q1126H). In a few lines:
as §1

The target in a further test is PUM1 PUF domain R7-QPK (Homo sapiens, UniProt Q14671 828-1176, S1079Q;N1080P;E1083K). In a few lines:
as §1

For “GGCUAGAACUAGUGGAUCCCCCGGCGCCCGGCGGCUCGAGCCCGGGUAAGUGUCAAUAGUCUGCAUGCCGCCGGGCGCCAUGCCUGCAGGUCGACUCUAGAAAACAUG”, the binding signal with PUM1 PUF domain R5-KQR was 2.87 log2 enrichment (interaction score); with PUM1 PUF domain R5-HAD, 6.65 log2 enrichment (interaction score); with PUM1 PUF domain R5-NQR it was 4.31 log2 enrichment (interaction score); with PUM1 PUF domain R5-RFV, 5.48 log2 enrichment (interaction score).
With “GGCUAGAACUAGUGGAUCCCCCGGCGCCCGGCGGCUCGAGCCCGGGUAAGUGUAACUAGUCUGCAUGCCGCCGGGCGCCAUGCCUGCAGGUCGACUCUAGAAAACAUG”, in the test with PUM1 PUF domain R3-SRR, the binding signal was 3.34 log2 enrichment (interaction score).
Still for that read-out and setting: the result for “GGCUAGAACUAGUGGAUCCCCCGGCGCCCGGCGGCUCGAGCCCGGGUAAGUGUAAGUAGUCUGCAUGCCGCCGGGCGCCAUGCCUGCAGGUCGACUCUAGAAAACAUG” reads 2.24 log2 enrichment (interaction score).
On to “GGCUAGAACUAGUGGAUCCCCCGGCGCCCGGCGGCUCGAGCCCGGGUAAGUGUACAUAGUCUGCAUGCCGCCGGGCGCCAUGCCUGCAGGUCGACUCUAGAAAACAUG”, for which the binding signal with PUM1 PUF domain R4-CPV was 1.61 log2 enrichment (interaction score).
“GGCUAGAACUAGUGGAUCCCCCGGCGCCCGGCGGCUCGAGCCCGGGUAAGUGUAAAUAGUCUGCAUGCCGCCGGGCGCCAUGCCUGCAGGUCGACUCUAGAAAACAUG”: the binding signal with PUM1 PUF domain R8-RRA is 1.42 log2 enrichment (interaction score); with PUM1 PUF domain R5-KQR, 0.64 log2 enrichment (interaction score); with PUM1 PUF domain R6-RPG it was 3.6 log2 enrichment (interaction score); in the test with PUM1 PUF domain R8-RHV, 3.99 log2 enrichment (interaction score); with PUM1 PUF domain R3-TYF, 6.49 log2 enrichment (interaction score); with PUM1 PUF domain R5-RFV it was 2.29 log2 enrichment (interaction score). The binding signal in the test with PUM1 PUF domain R4-NNA is 2.12 log2 enrichment (interaction score); in the test with PUM1 PUF domain R5-EYR it was 5.2 log2 enrichment (interaction score); in the test with PUM1 PUF domain R3-MWH it was 2.6 log2 enrichment (interaction score); in the test with PUM1 PUF domain R3-SRR it was 0.87 log2 enrichment (interaction score); with PUM1 PUF domain R4-CPV, 1.1 log2 enrichment (interaction score).
Regarding “GGCUAGAACUAGUGGAUCCCCCGGCGCCCGGCGGCUCGAGCCCGGGUAAGUUUAAAUAGUCUGCAUGCCGCCGGGCGCCAUGCCUGCAGGUCGACUCUAGAAAACAUG”, in the test with PUM1 PUF domain R7-ASR, the binding signal is 2.25 log2 enrichment (interaction score).
In the case of “GGCUAGAACUAGUGGAUCCCCCGGCGCCCGGCGGCUCGAGCCCGGGUAAGUGUAAUUAGUCUGCAUGCCGCCGGGCGCCAUGCCUGCAGGUCGACUCUAGAAAACAUG”, the binding signal with PUM1 PUF domain R3-SRR was 3.98 log2 enrichment (interaction score).
As to “GGCUAGAACUAGUGGAUCCCCCGGCGCCCGGCGGCUCGAGCCCGGGUAAGUGUUAAUAGUCUGCAUGCCGCCGGGCGCCAUGCCUGCAGGUCGACUCUAGAAAACAUG”, the binding signal with PUM1 PUF domain R5-SMS was 0.83 log2 enrichment (interaction score); in the test with PUM1 PUF domain R5-NQR, 4.88 log2 enrichment (interaction score); with PUM1 PUF domain R5-FNL, 3.47 log2 enrichment (interaction score); in the test with PUM1 PUF domain R5-RFV it was 4.04 log2 enrichment (interaction score).
As for “GGCUAGAACUAGUGGAUCCCCCGGCGCCCGGCGGCUCGAGCCCGGGUAAGUGUAUAUAGUCUGCAUGCCGCCGGGCGCCAUGCCUGCAGGUCGACUCUAGAAAACAUG”, the binding signal with PUM1 PUF domain R4-NNA is 4.34 log2 enrichment (interaction score); with PUM1 PUF domain R4-CPV it was 2.93 log2 enrichment (interaction score).
Regarding “GGCUAGAACUAGUGGAUCCCCCGGCGCCCGGCGGCUCGAGCCCGGGUAAGUGUAAAUGGUCUGCAUGCCGCCGGGCGCCAUGCCUGCAGGUCGACUCUAGAAAACAUG”, the binding signal in the test with PUM1 PUF domain R1-RKQ was 2.35 log2 enrichment (interaction score).
Consider “GGCUAGAACUAGUGGAUCCCCCGGCGCCCGGCGGCUCGAGCCCGGGUAAGUGUAAAUUGUCUGCAUGCCGCCGGGCGCCAUGCCUGCAGGUCGACUCUAGAAAACAUG”, for which, in the test with PUM1 PUF domain R1-RLS, the binding signal is 2.64 log2 enrichment (interaction score).
With “GGCUAGAACUAGUGGAUCCCCCGGCGCCCGGCGGCUCGAGCCCGGGUAAGUGUGAAUAGUCUGCAUGCCGCCGGGCGCCAUGCCUGCAGGUCGACUCUAGAAAACAUG”, the binding signal is 2.69 log2 enrichment (interaction score) in the test with PUM1 PUF domain R5-SMS and 1.88 log2 enrichment (interaction score) with PUM1 PUF domain R5-RFV.
Take “GGCUAGAACUAGUGGAUCCCCCGGCGCCCGGCGGCUCGAGCCCGGGUAAGCGUAAAUAGUCUGCAUGCCGCCGGGCGCCAUGCCUGCAGGUCGACUCUAGAAAACAUG”: the values for the binding signal with PUM1 PUF domain R8-RRA, in the test with PUM1 PUF domain R8-FYH and with PUM1 PUF domain R8-RHV were 3.15 log2 enrichment (interaction score), 2.85 log2 enrichment (interaction score) and 5.23 log2 enrichment (interaction score), respectively.
Take “GGCUAGAACUAGUGGAUCCCCCGGCGCCCGGCGGCUCGAGCCCGGGUAAGUCUAAAUAGUCUGCAUGCCGCCGGGCGCCAUGCCUGCAGGUCGACUCUAGAAAACAUG”: the binding signal with PUM1 PUF domain R7-QPK was 4.87 log2 enrichment (interaction score).
As to “GGCUAGAACUAGUGGAUCCCCCGGCGCCCGGCGGCUCGAGCCCGGGUAAGUGUAAAUCGUCUGCAUGCCGCCGGGCGCCAUGCCUGCAGGUCGACUCUAGAAAACAUG”, the binding signal with PUM1 PUF domain R1-RLS is 1.22 log2 enrichment (interaction score).

Source of the values: article PMC8384837, “Expanding the binding specificity for RNA recognition by a PUF domain”.
